# According to PubChem BioAssay AID651820 (National Center for Advancing Translational Sciences (NCATS), 2012):
# The whole screen tested about 340,000 compounds, of which about 12,000 (3.5%) were called active. Inconclusive results (about 18%) are left out. Calls follow the shape of the dose curve; as a rule, active = well fitted inhibition curve with a large enough effect; inconclusive = small, poorly fitted or top-dose-only effect, or another doubt; inactive = no such curve, though single readings can be large or run the other way. This excerpt belongs to a sample that is enriched for actives.
# Test: qHTS Assay for Inhibitors of Hepatitis C Virus (HCV)
# Conditions: Huh7.5.1 HCVcc-Cre infection, luciferase reporter, 44 h; series mostly up to 41.8 µM; activity change, negative = inhibition: at the top concentration
# How it was run: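 Infectious HCV cell culture screen: compound-treated cells (1,000/well, pre-plated 4 h) are infected with HCVcc-Cre at roughly 0.5 moi and grown 44 h. Infection is quantified by luciferase signal after 15 min substrate incubation at room temperature.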
# % is scaled to controls: 0 for no effect and ±100 for the full control effect; potency is read from the fitted curve at half-maximal effect.
Structure (SMILES),"activity change, negative = inhibition",Potency
COc1ccc(CNC(=O)C2CCN(S(=O)(=O)N3CCOCC3)CC2)cc1,14.1% (inactive),
COc1cc(OC)cc(C(=O)NCC(=O)OCc2csc(-c3ccccc3)n2)c1,-13.4% (inactive),
CCOC(=O)c1ccccc1NC(=O)c1c(N)n(C)c(=O)[nH]c1=O,30.5% (inactive),
COc1cc(/C=C/C(=O)OCC(=O)c2ccccc2)cc(OC)c1OC,-9.1% (inactive),
CCCc1nc2ccccc2c(C(=O)OCC(=O)c2ccc3c(c2)NC(=O)CO3)c1CC,-18.7% (inactive),
CSc1ncnc2sc(C)c(C)c12,-8.32% (inactive),
CC(C)c1ccc(NC(=S)NNc2ccc(Cl)c(C(=O)O)c2)cc1,8.76% (inactive),
Cc1cccc(-c2nc(Nc3ccc(O)cc3)c3ccccc3n2)c1,,12.6 µM (active)
COc1cccc(N2CCN(C(=O)C3CCCN(S(=O)(=O)c4cnc[nH]4)C3)CC2)c1 (configuration not stated),4.7% (inactive),
CN(C)c1nc(Nc2ccc(Cl)c(Cl)c2)nc(N(C)C)n1,-6.29% (inactive),
O=C(CSc1nc(=O)n2ccccc2n1)Nc1ccc2c(c1)OCCO2,-17.4% (inactive),
NS(=O)(=O)c1cccc(NC(=O)CSc2nc3ccccc3n2-c2ccccc2)c1,-21.2% (inactive),
CC(=O)Nc1ccc(NC(=O)CSc2ncnc3c2cnn3Cc2ccccc2)cc1,-2.76% (inactive),
Cc1ccc(Nc2nnc(SCc3ccccc3)s2)cc1,-17.6% (inactive),
CC(=O)Oc1cc2c(C(=O)NCCN3CCOCC3)c(C)oc2c2ccccc12,,10 µM (active)
COc1ccc(-c2ccc3c(c2)C2CC3CCN2CCC#N)cc1 (configuration not stated),-2.86% [at 8.37 µM] (inactive),
Cc1cccc(N(Cc2ccccc2)C(=O)c2cc(S(=O)(=O)N3CCOCC3)ccc2F)c1,-3.25% (inactive),
O=C(COC(=O)c1ncc(Cl)c(Cl)c1Cl)NCc1ccccc1,1.03% (inactive),
O=C(NCCc1ccccc1)c1c[nH]c2ccc(F)cc2c1=O,-7.82% (inactive),
CCc1nnc(NC(=O)c2cc(S(=O)(=O)N3CCCCC3)ccc2C)s1,9.73% (inactive),
O=C(O)c1ccc(S(=O)(=O)c2ccccc2)s1,4.5% (inactive),
COc1ccc(-c2c(C)cc3oc(=O)cc(-c4ccccc4)c3c2C)cc1OC,,11.2 µM (active)
CC(C)CCNc1nc(N2CCCC2)c2c(c1C#N)CCN(C)C2,,12.6 µM (active)
COc1ccc(C(=O)NCc2ccc(Cl)cc2)cc1S(=O)(=O)N1CCCC1,7.82% (inactive),
O=C(COC(=O)c1cccnc1Cl)NC(=O)NC1CCCCC1,7.18% (inactive),
Cc1cc(C(=O)OCC(=O)Nc2c(F)cccc2F)c(C)n1C1CC1,13.6% (inactive),

Structure (SMILES),"activity change, negative = inhibition",Potency
O=C1CC2(CCCC2)C(=O)N1CN1CCN(S(=O)(=O)c2ccc(F)cc2F)CC1,-2.52% (inactive),
CC(=O)c1cccc(NC(=O)c2ccncc2)c1,1.02% (inactive),
CCN(CC(=O)Nc1ccc(NC(C)=O)cc1)C(=O)CSC(=S)N1CCCC1,13% (inactive),
Cc1nc(Nc2ccccc2F)c2nnn(Cc3ccccc3Cl)c2n1,6.92% (inactive),
COc1ccc(CCN2CC(C(=O)OCC(=O)NCc3ccccc3Cl)CC2=O)cc1OC (configuration not stated),-7.78% (inactive),
CCN(CC(=O)Nc1ccccc1C(=O)NC1CC1)Cc1cccs1,0.258% (inactive),
CC(C)(C)c1ccc(Oc2ccc(N)cc2)cc1,,3.55 µM (active)
Cc1ccc(OCCNC(=O)CNC(=O)c2ccc(C)c(C)c2)cc1,5.27% (inactive),
Cc1ccc(C)c(NC(=S)NNC(=S)Nc2ccc(C(C)C)cc2)c1,,5.62 µM (active)
COc1ccc(-c2cc(C(=O)NCCCN3CCOCC3)no2)cc1,-3.36% (inactive),
N#C/C(=C1\CCCN1)c1nc(-c2ccccc2)cs1,,6.31 µM (active)
COc1ccc(CCNC(=O)CSc2nc3[nH]ncc3c(=O)n2-c2cccc(C(F)(F)F)c2)cc1OC,-14.3% (inactive),
COc1ccc(NC(=O)CNc2cc(S(=O)(=O)N3CCOCC3)ccc2N2CCOCC2)c(OC)c1,11% (inactive),
CCN(CC(=O)NCc1ccc(F)cc1)S(=O)(=O)c1ccc(Cl)s1,-12.5% (inactive),
O=C(Nc1ccccc1)Nc1nc2ccccc2s1,-12.9% (inactive),
CCC1CCCCN1CCCNC(=O)C1CCC(Cn2c(=O)[nH]c3ccccc3c2=O)CC1 (configuration not stated),-13.2% (inactive),
Cc1nc(N)nc(Cl)c1CCC1OCCO1,4.05% (inactive),
COc1ccc(-c2nc(N)ncc2-c2ccc(Cl)cc2)c(O)c1,-24.2% (inactive),
CCc1ccccc1NC(=O)CN(C)C(=O)c1cc(C2CC2)nn1-c1ccccc1,-18.9% (inactive),
CC1CC2=C(CC1/C=N/NC(N)=S)C(C)(C)CCC2 (configuration not stated),,6.31 µM (active)
CCC(O)CNc1nc(-n2nc(C)cc2C)nc2sc3c(c12)CC(C)(C)OC3 (configuration not stated),-11% (inactive),
CCOC(=O)[C@H]1[C@H]2COc3cc(OC)ccc3[C@@H]2N2C(=O)CN(Cc3ccc(Cl)cc3)C(=O)[C@@]12C,1.97% (inactive),
COc1ccc(C2CC(c3cccs3)=NN2c2ccc(F)cc2)cc1OC (configuration not stated),-5.17% (inactive),
CC(C)(C)S(=O)(=O)N1Cc2cc(CO)cc(CCO)c2[C@H]1CCO,13.6% (inactive),
CCN(CC(=O)Nc1c(F)cccc1F)C(=O)Cc1cccs1,5.83% (inactive),
S=C(Nc1cccc(Cl)c1)Nc1ccc2cn[nH]c2c1,12.4% (inactive),

Structure (SMILES),"activity change, negative = inhibition",Potency
C=CCc1ccc(OCC(O)CN2CCN(Cc3ccccc3)CC2)c(OC)c1 (configuration not stated),-23.4% (inactive),
COC1C(CO)OC(n2cnc3c(=S)nc(N)[nH]c32)C1O (configuration not stated),21.9% (inactive),
COc1ccc(/C=C/C2=CC(C)(C)NC(=S)N2)c(OC)c1,,14.1 µM (active)
COc1ccc(CN2CCC(n3nccc3NC(=O)CCCc3ccccc3)CC2)cc1C,,10 µM (active)
CCSc1nc2sc3c(c2c(=O)n1-c1ccc(C)cc1)CCN(C)C3,-7.22% (inactive),
O=C1NC(Cc2ccc(O)cc2)c2nc3ccc(Cl)cc3c(=O)n2-c2ccccc21 (configuration not stated),4.73% (inactive),
COc1cc(/C=C/C(=O)OCC(=O)NCCCc2ccccc2)ccc1O,-14.3% (inactive),
COc1ccc(-c2cc(C(=O)NCCCN3CCCC3=O)c3ccccc3n2)cc1OC,17% (inactive),
Fc1ccc2cnc(-c3ccccc3)cc2c1,16.1% (inactive),
CC(C)(C)c1ccc(OC2=CS(=O)(=O)c3ccccc32)cc1,-5.07% (inactive),
CCN(CC)c1ccc(/C=N/NC(=O)CNC(=O)c2cccnc2)cc1,5.9% (inactive),
CC(NC(=O)COC(=O)CCC(=O)c1ccc(Cl)cc1)c1ccccc1 (configuration not stated),-14.6% (inactive),
COCCNc1nc(-n2nc(C)cc2C)nc2sc3c(c12)CCCC3,,10 µM (active)
Cc1ccc(SCC(=O)Nc2ccc3c(c2)OCCO3)cc1,0.0256% (inactive),
CC1(C)C[C@H]2C3=CCC4[C@@]5(C)CC[C@H](O)[C@](C)(CO)C5CC[C@@]4(C)[C@]3(C)C[C@@H](O)[C@@]2(CO)[C@@H](O)[C@@H]1O (some centres not stated),8.47% (inactive),
COc1ccc(NC(=O)/C(N=Nc2cccc(S(=O)(=O)Nc3ccc(SC(F)F)cc3)c2)=C(\C)O)cc1,-5.31% (inactive),
CCc1cc2c(NC3CCCC3)ncnc2s1,,10 µM (active)
COCC(C)n1c(SCC(=O)NC2CCCCC2C)nc2ccccc2c1=O (configuration not stated),9.44% (inactive),
CCCc1cc(=O)[nH]c2nnc(SCC(=O)Nc3nnc(SCC)s3)n12,13.1% (inactive),
COc1ccc2oc(C(=O)N(CC(C)C)C3CCS(=O)(=O)C3)c(C)c2c1 (configuration not stated),-5.42% (inactive),
Cc1cc(C(=O)COc2ccc(Br)cc2F)c(C)n1C1CC1,,22.4 µM (active)
COc1ccccc1N1CCN(CC(=O)Nc2ccnn2C2CCCC2)CC1,-3.97% (inactive),
O=C(O)C1CCN(S(=O)(=O)N2CCOCC2)CC1,,22.4 µM (active)
NS(=O)(=O)c1cccnc1Nc1cccc(Cl)c1,-3.49% (inactive),
Cc1cccn2c(=O)c3cc(C#N)c(=NC(=O)c4cccnc4)n(CC4CCCO4)c3nc12 (configuration not stated),2.8% (inactive),
CSc1nsc(NC(=O)Nc2ccccc2)n1,-15.8% (inactive),

Structure (SMILES),"activity change, negative = inhibition",Potency
COc1cccc(CNc2nc(C(F)(F)F)nc3ccccc23)c1,,5.62 µM (active)
Cc1cccc(-n2ncc(Cl)c(Cl)c2=O)c1,,11.2 µM (active)
C=CCCC(=O)N1C[C@H]2CON(C)[C@H]2C[C@H]1c1cccc(Nc2ccccc2)c1,-15.5% [at 8.37 µM] (inactive),
CCOc1cc(N2CCOCC2)c(OCC)cc1NC(=O)COc1cccc2cccnc12,,7.94 µM (active)
COc1ccc(-c2ccc(Nc3ccc(S(=O)(=O)N4CCCC4)cc3)nn2)cc1OC,,12.6 µM (active)
Cc1noc(C)c1S(=O)(=O)N(C)C[C@H]1Oc2ccc(NC(=O)C3CC3)cc2C(=O)N([C@H](C)CO)C[C@@H]1C,11.4% (inactive),
Cc1cccc[n+]1CC(=O)c1ccccc1,-7.73% (inactive),
COc1ccc(CCNC(=O)C(=O)NCC2OCCN2S(=O)(=O)c2ccc(F)cc2)cc1OC (configuration not stated),-27.6% (inactive),
CCCN(CC(=O)Nc1ccccc1OC)C(=O)CCC(=O)c1ccc(F)cc1,-22.8% (inactive),
CCOc1ccc(-c2nnc3ccc(SC)nn23)cc1,-21.9% (inactive),
COc1ccc(NC(=O)CN(C)C(=O)c2cc(-c3ccc(C)o3)nc3ccccc23)cc1,-21.8% (inactive),
CN(C)C(=O)CCc1ccc2c3c([nH]c2c1)[C@]1(CCC2CCCC2)[C@@H](C(=O)N2CCOCC2)C[C@H](CC(=O)NCc2ccco2)C(=O)N1CC3,11% [at 8.37 µM] (inactive),
Cc1occc1-c1nnc(SCC(=O)NC2CCCCC2)o1,-19.8% (inactive),
O=C(CN1C(=O)NC2(CCCCCCC2)C1=O)NCc1ccc(F)cc1,-0.305% (inactive),
COc1cccc(C(=O)NNC(=O)c2cccc(F)c2)c1,13.8% (inactive),
Cc1ccccc1C(=O)N1CCN(c2ccc(NC(=O)c3cccs3)cc2)CC1,,11.2 µM (active)
O=C(CCCCCn1c(=S)[nH]c2cc3c(cc2c1=O)OCO3)N1CCN(c2ccc(F)cc2)CC1,-11.6% (inactive),
O=C1CCCN2N=C(SCC(=O)Nc3ccc(Br)cc3)SC2=N1,2.91% (inactive),
CN(C)c1nc(N)nc(CSc2ccccn2)n1,11.1% (inactive),
CCN(Cc1ccccc1)S(=O)(=O)c1cc2c3c(c1)CCN3C(=O)CC2,18.5% (inactive),
COc1cc(Cl)c(C)cc1NC(=O)CSc1nnc(CN2CCCC2)o1,9.24% (inactive),
Cc1oc2c(F)c(F)c(F)c(F)c2c1S(=O)(=O)Nc1cccc(C(F)(F)F)c1,,4.47 µM (active)
CCOc1ccc(S(=O)(=O)NCCC(=O)NCC(C)(C)N2CCOCC2)cc1,12.5% (inactive),
O=c1ccc(S(=O)(=O)N2CCCC2)cn1Cc1nc(-c2ccccc2)no1,-19.5% (inactive),
